About 83,000 compounds went through this panel and 20% of them were active in at least one assay; those are over-represented in the sample as a whole.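 The endpoint reported here, percent growth, reads 100 for growth as untreated, 0 for no net growth and -100 for all cells dead.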 Values without a mark were called inactive. The source made the active and inactive calls. How the source made its calls: active means growth percent below 10; inactive means the rest.
Experiments:
Experiment in all cases: NCI-60 one-dose screen, 48 h (100 = growth as untreated, 0 = no growth, -100 = all killed)
Settings in all cases: 10 µM unless noted
SR leukemia = tested on: SR leukemia
RPMI-8226 leukemia = tested on: RPMI-8226 leukemia
OVCAR-8 ovarian = tested on: OVCAR-8 ovarian
OVCAR-5 ovarian = tested on: OVCAR-5 ovarian
OVCAR-4 ovarian = tested on: OVCAR-4 ovarian
SK-OV-3 ovarian = tested on: SK-OV-3 ovarian
IGROV1 ovarian = tested on: IGROV1 ovarian
OVCAR-3 ovarian = tested on: OVCAR-3 ovarian
NCI/ADR-RES ovarian = tested on: NCI/ADR-RES ovarian
HS 578T breast = tested on: HS 578T breast

`C=CCNCCC#N` showed a growth (SR leukemia) of 89.7%, a growth (RPMI-8226 leukemia) of 101% and a growth (OVCAR-8 ovarian) of 96.8%. It also gave a growth (OVCAR-5 ovarian) of 108%, a growth (OVCAR-4 ovarian) of 106% and a growth (SK-OV-3 ovarian) of 103%. The growth (IGROV1 ovarian) was 108%, the growth (OVCAR-3 ovarian) was 114% and the growth (NCI/ADR-RES ovarian) was 117%.
`COC(=O)Nc1nc2ccc(C(=O)c3ccccc3N(C)C3COC3)cc2[nH]1` was tested, and the growth (SR leukemia) was 35.6%, the growth (RPMI-8226 leukemia) was -8.33% (active) and the growth (OVCAR-8 ovarian) was 34.7%. For the same compound, the growth (OVCAR-5 ovarian) was 57%, the growth (OVCAR-4 ovarian) was 75.8% and the growth (IGROV1 ovarian) was 58.6%. It also gave a growth (OVCAR-3 ovarian) of 14.6%, a growth (HS 578T breast) of 22.5% and a growth (NCI/ADR-RES ovarian) of 53.3%.
`CC(C)OC(=O)[C@H](C)N[P@@](=O)(OC[C@@]1(C)O[C@@H](n2cc(F)c(N)nc2=O)C[C@@H]1O[P@](=O)(N[C@@H](C)C(=O)OC(C)C)Oc1ccccc1)Oc1ccccc1` gave a growth (SR leukemia) of 124%, a growth (RPMI-8226 leukemia) of 105% and a growth (OVCAR-8 ovarian) of 79.4%. The growth (OVCAR-5 ovarian) was 110%, the growth (OVCAR-4 ovarian) was 112% and the growth (IGROV1 ovarian) was 94.4%. It also gave a growth (OVCAR-3 ovarian) of 102%, a growth (HS 578T breast) of 85.6% and a growth (NCI/ADR-RES ovarian) of 103%.

— PubChem BioAssay (NCI)
